In the library only some 19% were active in any assay of this set; here they are far more common.
HT1080NT lethal: qHTS for induction of synthetic lethality in tumor cells producing 2HG: qHTS for the HT-1080-NT fibrosarcoma cell line. Potency, µM (titrated, usually from 46.1 µM), usual class: cytotoxic. hit rate 1.6% among 360,000. HT-1080-NT fibrosarcoma viability, CellTiter-Glo ATP luminescence, 48 h. AID 686970, 2013;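 note: NT is the 2HG producing partner of a matched IDH1 knockdown line; nearly all actives have a fitted effect of over 55% in size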
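Luminescent CellTiter-Glo readout after 48 hours of compound exposure at 37 degrees C defined viability of HT-1080-NT cells. Activity was normalized to DMSO wells and cell-free media wells; concentration-response curves were fitted and assigned curve classes.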
DT40 TDP1 no CPT: qHTS for Inhibitors of human tyrosyl-DNA phosphodiesterase 1 (TDP1): qHTS in cells in absence of CPT | Potency, µM (highest dose often 46.2 µM), most hits filed as inhibitors | hit rate 15% among 420,000 | DT40 Tdp1-/- hTDP1 cells, no CPT, ATP luminescence, 48 h; note: nearly all actives have a fitted effect of over 55% in size
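Chicken DT40 Tdp1-/- cells stably complemented with human TDP1 were seeded at 400 cells/well with DMSO in place of 20 nM camptothecin. After compound pinning, cells grew at least 48 hr at 37 °C; viability read by CellTiter-Glo luminescence.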
IL1B secr inh: qHTS for Inhibitors of Inflammasome Signaling: IL-1-beta AlphaLISA Primary Screen. THP-1 LPS/ATP IL-1B secretion, AlphaLISA, 16 h; active compounds read low. activity change, % at 57.5 µM. hit rate 4.7% among 360,000. AID 743279, 2014; in the data active = activity change below about -50%; inconclusive = mostly about -30% to -49%
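THP-1 cells pretreated 1 hr with compounds (up to 57.5 uM final), then stimulated with LPS (250 ng/mL final) plus ATP (1.25 mM final); secreted IL-1B measured by AlphaLISA after 16 hr, decreased signal indicating inhibition.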
HT1080 IDH1KD tx: qHTS for induction of synthetic lethality in tumor cells producing 2HG: qHTS for the HT-1080-IDH1KD cell line; HT-1080 IDH1 knockdown viability, ATP luminescence, 48 h; Potency, µM (doses to about 46.1 µM), usual class: cytotoxic; hit rate 2% among 360,000; AID 686971, 2013
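IDH1KD HT-1080 cells, 750/well, RPMI + 5% FBS; compound pinned after 2 h settling; 48 h, 37 °C; CellTiter-Glo luminescence; % activity normalised to DMSO and no-cell wells; curves fitted, classed by r2 and efficacy.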
TDP1 cell CPT: qHTS for Inhibitors of human tyrosyl-DNA phosphodiesterase 1 (TDP1): qHTS in cells in presence of CPT. chicken DT40 Tdp1-/-;hTDP1 cells + 20 nM CPT, ATP luminescence, 48 h. Potency, µM (titrated, usually from 46.2 µM), actives largely listed as inhibitors. hit rate 12% among 420,000; note: nearly all actives have a fitted effect of over 55% in size
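Cell growth measured by CellTiter-Glo luminescence after a minimum 48 h, 37 C compound exposure with 20 nM CPT in Tdp1-knockout DT40 cells stably expressing hTDP1, seeded 400/well; qHTS titration format.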
Numbers stand for hits; . = inactive; ? = inconclusive; / = no result shown; [ ] = remark or other dose. Unless noted, calls come from the whole dose curve; as a rule, active = well fitted curve in the direction sought with a large enough effect; inconclusive = small, poorly fitted or top-dose-only effect, or another doubt; inactive = no such curve, though single readings can be large; an effect the other way counts as inactive or inconclusive.

SMILES	HT1080NT lethal	DT40 TDP1 no CPT	IL1B secr inh	HT1080 IDH1KD tx	TDP1 cell CPT
CC(=O)c1ccc(OCc2cc(C(=O)N3CC[C@@H]4CCCC[C@H]4C3)no2)cc1	.	16µM	-81	.	?
OCC1OC(n2cnc3c(NCc4ccco4)ncnc32)C(O)C1O (stereo not drawn)	11.6µM	2.06µM	?	11.6µM	2.31µM
Cc1cc(C)nc(N2N=C(C(F)(F)F)CC2=O)n1	.	.	.	.	.
O=C(COc1cccnc1[N+](=O)[O-])NCc1cccs1	.	.	.	.	.
Cc1nc(-c2coc3cc(C)c(N=O)c(O)c3/c2=N\N)cs1	.	.	.	.	.
CCc1c(C)sc2c1CCN(C(=O)Nc1ccccc1C(F)(F)F)C2c1ccccc1 (stereo not drawn)	/	7.3µM	/	/	?
O=C(NC1CCCC1)c1sc(=S)n2c1[nH]c(=O)c1ccccc12	.	?	-84.5	.	20.6µM
Cc1oc2c(cc(NS(=O)(=O)c3ccc(F)cc3)c3ccccc32)c1C(=O)O	.	.	.	.	.
Cc1ccc(C(=O)N/N=C/c2ccc(-c3ccccc3[N+](=O)[O-])o2)cn1	.	?	.	.	20.6µM
O=C(Cc1ccccc1Cl)NCc1cccnc1	.	.	.	.	.
CC(C)(C)c1ccc(CC(=O)N2CCC2(C)C(=O)NCc2cccs2)cc1 (stereo not drawn)	.	10µM	.	.	12µM
O=C(CCN1C(=O)C2C3C=CC(C3)C2C1=O)N1CCN(c2ccc([N+](=O)[O-])cc2)CC1 (stereo not drawn)	.	?	.	.	?
Cc1ccc(NC(=O)CC2C(=O)NCCN2C(=O)c2ccc(F)cc2)cc1 (stereo not drawn)	.	.	.	.	.
O=C(Cn1nc(Cc2cccnc2)c2ccccc2c1=O)N1CCN(c2ccc(F)cc2)CC1	/	23µM	/	/	?
O=C(NCCc1ccccn1)C1CC12CCN(C(=O)c1cccc(C(F)(F)F)c1)CC2 (stereo not drawn)	/	.	/	/	.[9.04 µM]
Cn1cc(S(=O)(=O)N2CCCC2)cc1C(=O)Nc1ccc(C(F)(F)F)cc1	/	?	/	/	29µM
COc1ccccc1-c1nn2c(=O)cc(C)nc2s1	.	.	.	.	.
CO/N=C/NC(=O)N1OC[C@@H]2COc3ccc4ccccc4c3[C@@H]21	.	.	.	.	.
COc1cc(OC)c(NC(=O)Cn2c(=O)oc3cc(S(=O)(=O)N4CCCC4)ccc32)cc1Cl	/	18µM	/	/	?
C=CCN1C(=O)[C@@H]2Cc3c([nH]c4ccccc34)C(c3ccc(O)cc3)N2C1=S (stereo partly drawn)	.	16µM	.	.	?
C=CCN(c1ccccc1OC)S(=O)(=O)c1cccc(C(=O)Nc2nnc(C3CC3)s2)c1	.	.	.	.	.
CCOc1ccccc1N1CCN(C(=O)CNC(=O)c2sc3ccccc3c2Cl)CC1	.	23µM	.	.	?
OC1(C#CCCN2CCCCC2)c2ccccc2-c2ccccc21	.	.	.	.	.
COc1cc(OC)cc(C(=O)Nc2nc3ccccc3[nH]2)c1	.	29.1µM	.	.	20.6µM
COc1cc2c3nnc(-c4ccc(F)cc4)c-3cn(Cc3cccc(F)c3)c2cc1OC	?	2.6µM	.	.	2.3µM
SMILES	HT1080NT lethal	DT40 TDP1 no CPT	IL1B secr inh	HT1080 IDH1KD tx	TDP1 cell CPT
CSCCC(NC(=O)c1ccco1)C(=O)N1CCCC(C(F)(F)F)C1 (stereo not drawn)	.	?	.	.	.
Cc1csc(=O)n1CCC(=O)OCC(=O)NCc1ccc(F)cc1	.	.	.	.	.
COc1ccc(C(C)n2c(C)c3c(C)nnc(C)c3c2C)cc1 (stereo not drawn)	.	23µM	.	.	15µM
CCNc1ccc(S(=O)(=O)N(C)C)cc1NCC(=O)Nc1ccccc1F	.	?	.	.	.
Cc1ccc(C(=O)OCC(=O)NN2C(=O)NC3(CCC(C)CC3)C2=O)cc1 (stereo not drawn)	.	.	.	.	?
Cc1nn(-c2ccccc2)c2[nH]c(=O)c(CNCc3ccc4c(c3)OCO4)cc12	.	15µM	.	.	18µM
Cc1ccc(CCNS(=O)(=O)c2ccc3c(c2)NC(=O)CCS3)cc1	.	?	.	.	?
O=S1(=O)CC(N2CC=CC2)CN1Cc1cn(Cc2ccccc2)nn1 (stereo not drawn)	.	.	.	.	.
COc1cccc(CN(C)C(=O)COc2ccc(C(=O)c3ccc(Cl)cc3)cc2)c1OC	?	23µM	.	?	?
CCOc1ccc(CNC(=O)C2CCN(c3nnc(C)c4c(C)n(-c5ccc(C)cc5)nc34)CC2)cc1	.	23.1µM	-98.7	.	8.2µM
Nc1nc(Cl)cc(Sc2ccc3ccccc3c2)n1	?	23.1µM	.	16.4µM	14.6µM
O=C(CCN1C(=O)/C(=C/c2ccc(F)cc2)SC1=S)NNC(=O)c1ccncc1	.	?	.	.	?
Fc1ccc(-c2ccnc3nc(N4CCN(c5ccccc5)CC4)nn23)cc1	.	.	.	.	.
CCCCCCOc1ccc(/C=C/C(=O)Nc2sc3c(c2C(=O)OC)CCC3)cc1OC	/	4.11µM	/	/	7.31µM
C[C@@H](NC(=O)[C@@H]1Cc2ccccc2CN1)C(=O)NCc1ccco1	.	.	.	.	.
Cc1ccc(C(CCN)c2ccco2)cc1 (stereo not drawn)	.	?	.	.	?
c1ccc(CNc2ncnc3scc(-c4cccs4)c23)nc1	.	9.2µM	?	.	10µM
Cc1ccc(Sc2ncnc3onc(C)c23)cc1	.	20.6µM	.	.	?
C[C@H](CO)N1C[C@H](C)[C@@H](CN(C)C(=O)NC2CCCCC2)Oc2c(NC(=O)CCC(F)(F)F)cccc2C1=O	.	.	.	.	?
Nc1nc2ncc(=O)[nH]c2c(=O)[nH]1	/	14.6µM	/	/	.
CC[C@@H](C)C(NC(=O)OC(C)(C)C)c1cn([C@@H](CCC(=O)OC(C)(C)C)C(=O)N2CCN(C(=O)OC(C)(C)C)CC2)nn1 (stereo partly drawn)	.	14.6µM	?	.	?
CCC(COC)NC(=O)c1cnn(-c2ncc3c(n2)-c2ccccc2CC3)c1C (stereo not drawn)	/	?	/	/	.[9.04 µM]

Screens as filed in PubChem.
